Only some compounds are listed: those with a hit (about 3.1% of all), similar ones and a draw of the others.
p53null 32C kill = p53 null cell cytotoxicity, permissive temperature; Potency, µM (titrated, usually from 46.1 µM), inactives show at the top dose activity change, negative = cytotoxicity, usual class: cytotoxic; H1299-neo p53 null cells, ATP luminescence, 24 h, 32C; 0.62% of 55,000 active; AID 903;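 also: potency is read from the fitted curve at half-maximal effect; 0% = DMSO only and -100% = full killing by 100 µM tamoxifen; nearly all actives have a fitted effect of over 55% in size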
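ATP-content luminescence in p53-null H1299-neo cells after 24 h compound exposure (up to 46 uM) at 32C permissive temperature; 0% and 100% killing set by DMSO and 100 uM tamoxifen; Hill-equation AC50.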
S16 F2sN tox = cytotoxicity in S16 Pmp22-F2sN Schwann cells; S16 Pmp22-F2sN Schwann cells viability, CellTiter-Glo, 24 h; Potency, µM (series often up to 57.5 µM), for inactives: top-dose activity change, negative = cytotoxicity, most hits filed as cytotoxic; 0.48% of 43,000 active; also: potency is read from the fitted curve at half-maximal effect; % is scaled to controls: 0 for no effect and ±100 for the full control effect; nearly all actives have a fitted effect of over 65% in size
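S16 Schwann cells carrying the Pmp22-F2sN reporter, seeded in 1536-well format, were exposed to library compounds for 24 h at 37C. Viability was read as CellTiter-Glo luminescence after 15 min at room temperature.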
OvCa metastasis = blocks SKOV3ip1 adhesion and invasion in omental model | SKOV3ip1-GFP adhesion/invasion on 3D omental model, fluorescence | Potency, µM (highest dose often 45.8 µM), for inactives: top-dose activity change, negative = inhibition, actives largely listed as inhibitors | 0.1% of 46,000 active | AID 1963576;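 also: potency is read from the fitted curve at half-maximal effect; plate controls were DMSO wells for no effect and tomatine positive control wells for full effect; nearly all actives have a fitted effect of over 65% in size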
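Adhesion/invasion was scored as fixed GFP-labeled SKOV3ip1 cell counts (488/509 nm), normalized to DMSO and tomatine controls. Cancer cells in serum-free medium, with four compound doses (0.36-46 umol/L), sat 2 hr at RT then 16 hr at 37 C on a 48 hr fibroblast/mesothelial/ECM culture.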
p53null 39C kill = p53 null cell cytotoxicity, nonpermissive temperature; H1299 p53-null (neo) cells, 39C, ATPlite viability, 24 h; Potency, µM (titrated, usually from 46.1 µM), without a hit: top-dose activity, negative = cell killing, most hits filed as cytotoxic; 0.97% of 55,000 active; AID 904;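 also: potency is read from the fitted curve at half-maximal effect; 0% = DMSO only and -100% = full killing by 100 µM tamoxifen; nearly all actives have a fitted effect of over 50% in size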
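Cells seeded at 600/well, 37C overnight. Compound added (up to 46 uM), plates shifted to 39C for 24 hr. ATPlite added, luminescence read after 20 min at room temperature.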
PMP22 txn prim = PMP22 gene transcription modulation | S16 Pmp22-F2sN Schwann cells (luciferase reporters placed in the Pmp22 gene), FLuc/NLuc coincidence luminescence, 24 h | Potency, µM (titrated, usually from 57.5 µM), for the others: top-dose activity change, negative = inhibition, hits mostly inhibitors | 2% of 43,000 active | AID 1508649; active = clear falling dose curves in both reporters; inconclusive = both reporters move, but less clearly or upward; inactive = either reporter flat; the % is the NLuc reporter signal; also: potency is read from the fitted curve at half-maximal effect; % is scaled to controls: 0 for no effect and ±100 for the full control effect
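S16(c9) Schwann cells with FLuc/NLuc coincidence reporter in the Pmp22 3' UTR; compounds pin-transferred, 24 h at 37C. Dual-luciferase read: FLuc first, then NLuc after Stop&Glo, each 10 min at room temperature.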
pS6 MEF inh = inhibitors of mTORC1 signaling in Tsc2-/- p53-/- MEF cells | Tsc2-/- p53-/- MEF, phospho-rpS6 immunofluorescence/PI, 24 h | Potency, µM (series often up to 38.3 µM), for the others: at the highest dose activity change, negative = inhibition, actives largely listed as inhibitors | 0.78% of 44,000 active | AID 493208;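 also: potency is read from the fitted curve at half-maximal effect; plate controls were DMSO for no effect and rapamycin for full effect; nearly all actives have a fitted effect of over 50% in size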
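Compounds act on Tsc2-/-, p53-/- fibroblasts carrying an empty vector for 24 h before fixation and dual staining for phospho-S6 and DNA (propidium iodide). Values are percentages of cells above a rapamycin-defined pS6/PI threshold.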
NLuc sat counter = NanoLuc enzyme inhibition artifact for PMP22 screen | shares compounds with PMP22 txn prim | Secreted NLuc enzyme (filtered S16 cell medium), Nano-Glo luminescence | Potency, µM (titrated, usually from 57.5 µM), for inactives: top-dose activity change, negative = inhibition, most hits filed as inhibitors | 4% of 690 active; also: potency is read from the fitted curve at half-maximal effect; % is scaled to controls: 0 for no effect and ±100 for the full control effect
NLuc Km counter = inhibits NanoLuc under Km conditions, PMP22 counter-screen. AID 1508639. Potency, µM (titrated, usually from 57.5 µM), without a hit: top-dose activity change, negative = inhibition, usual class: inhibitors. secreted NLuc enzyme, coelenterazine luminescence, Km conditions. 5% of 690 active. shares compounds with PMP22 txn prim; also: potency is read from the fitted curve at half-maximal effect; % is scaled to controls: 0 for no effect and ±100 for the full control effect
FLuc counter = inhibits firefly luciferase, PMP22 counter-screen | shares compounds with PMP22 txn prim | AID 1508640 | purified P. pyralis FLuc, luminescence, 10 min | 690 tested, under 10 active | Potency, µM (top dose mostly 57.5 µM), for inactives: at the highest dose activity, negative = inhibition, most hits filed as inhibitors; also: % of control where 0% means no effect
Target sequence (P08659 whole entry, looked up): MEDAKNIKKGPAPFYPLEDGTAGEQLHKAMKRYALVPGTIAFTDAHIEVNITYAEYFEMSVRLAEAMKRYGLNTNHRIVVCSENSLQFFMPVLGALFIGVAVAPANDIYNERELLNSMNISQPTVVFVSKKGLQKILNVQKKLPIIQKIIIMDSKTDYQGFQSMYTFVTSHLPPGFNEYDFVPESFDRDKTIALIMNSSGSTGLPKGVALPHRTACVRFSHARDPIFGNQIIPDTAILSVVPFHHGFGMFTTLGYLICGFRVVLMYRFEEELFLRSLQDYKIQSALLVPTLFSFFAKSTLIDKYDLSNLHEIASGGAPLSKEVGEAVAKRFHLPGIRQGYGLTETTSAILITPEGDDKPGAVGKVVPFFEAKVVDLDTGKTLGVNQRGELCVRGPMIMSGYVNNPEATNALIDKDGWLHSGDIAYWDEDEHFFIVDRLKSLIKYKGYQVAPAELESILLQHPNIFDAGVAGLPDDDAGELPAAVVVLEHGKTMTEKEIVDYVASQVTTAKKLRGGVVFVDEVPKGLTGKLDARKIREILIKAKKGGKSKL
S16 F2sN tox cnf = S16 Schwann cell cytotoxicity, confirmatory. shares compounds with PMP22 txn prim. S16 Schwann cells viability, CellTiter-Glo ATP luminescence, 24 h. Potency, µM (titrated, usually from 57.5 µM), for inactives: at the highest dose activity change, negative = viability loss, hits mostly cytotoxic. 7% of 690 active. AID 1508641; also: potency is read from the fitted curve at half-maximal effect; % is scaled to controls: 0 for no effect and ±100 for the full control effect
PMP22 txn conf = PMP22 transcription modulation, confirmatory; Potency, µM (titrated, usually from 57.5 µM), for inactives: at the highest dose activity change, negative = inhibition, hits mostly inhibitors; S16 Schwann cells Pmp22-F2sN, dual luciferase, 24 h; shares compounds with PMP22 txn prim; 22% of 690 active; AID 1508646; active = clear falling dose curves in both reporters; inconclusive = both reporters move, but less clearly or upward; inactive = either reporter flat; the % is the FLuc reporter signal; also: potency is read from the fitted curve at half-maximal effect
PMP22 HiBiT cnf = confirmation of modulators of rat PMP22 protein expression | shares compounds with PMP22 txn prim | S16 Schwann cells Pmp22-HiBiT, luminescence, 48 h | Potency, µM (highest dose often 27.9 µM), for the others: at the highest dose activity change, negative = inhibition, most hits filed as inhibitors | 95 tested, under 10 active
Target sequence (P25094 whole entry, looked up): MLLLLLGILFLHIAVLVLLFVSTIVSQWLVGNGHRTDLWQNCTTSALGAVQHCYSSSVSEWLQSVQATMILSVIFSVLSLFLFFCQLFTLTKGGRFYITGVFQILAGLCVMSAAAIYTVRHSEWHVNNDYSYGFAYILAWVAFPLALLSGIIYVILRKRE
* marks the source's active call; other numbers are inactive results. Unless noted, calls follow the shape of the dose curve; as a rule, active = well fitted curve in the direction sought with a large enough effect; inconclusive = small, poorly fitted or top-dose-only effect, or another doubt; inactive = no such curve, though single readings can be large; an effect the other way counts as inactive or inconclusive.

How did Cc1c(C(=O)Nc2ccccc2Br)oc2ccc(S(=O)(=O)N3CCCCC3)cc12 do in these assays?
p53null 32C kill: -9.3%; S16 F2sN tox: 2.8%; OvCa metastasis: 7.4%; p53null 39C kill: 6.2%; PMP22 txn prim: inconclusive; pS6 MEF inh: 10.0%; NLuc sat counter: -0.7%; NLuc Km counter: 8.1%; FLuc counter: 3.2%; S16 F2sN tox cnf: -7.3%; PMP22 txn conf: inconclusive

What do the screens show for `COc1ccc2c(Sc3ccc(C)cc3)c(C(=O)NCCc3ccccc3)[nH]c2c1`?
p53null 32C kill: -13.6%; S16 F2sN tox: 0.8%; OvCa metastasis: inconclusive; p53null 39C kill: 17.5%; PMP22 txn prim: inconclusive; pS6 MEF inh: -2.1%

Results for CCC(=C(c1ccc(O)cc1)c1ccc(OCCNC)cc1)c1ccccc1 ?
OvCa metastasis: -4.7%

How did COc1ccc(OC)c(NC(=O)c2sc3nc4c(cc3c2N)CCCCCC4)c1 do in these assays?
p53null 32C kill: inconclusive; S16 F2sN tox: -1.8%; OvCa metastasis: 6.6%; p53null 39C kill: inconclusive; PMP22 txn prim: inconclusive; pS6 MEF inh: inconclusive

How did Cc1ccc(S(=O)(=O)C(CNS(=O)(=O)c2ccc(F)c(C(F)(F)F)c2)c2ccco2)cc1 (stereo not given) do in these assays?
p53null 32C kill: 6.1%; S16 F2sN tox: inconclusive; OvCa metastasis: 4.7%; p53null 39C kill: -12.9%; PMP22 txn prim: 14.2µM*; pS6 MEF inh: inconclusive; NLuc sat counter: -1.0%; NLuc Km counter: inconclusive; FLuc counter: 3.9%; S16 F2sN tox cnf: -1.4%; PMP22 txn conf: -11.6%

What do the screens show for `Cc1ccc(CNC(=O)Cn2c(=O)n(Cc3ccccc3)c(=O)c3sc4ccccc4c32)cc1`?
p53null 32C kill: -2.0%; S16 F2sN tox: 4.5%; OvCa metastasis: 32.3%; p53null 39C kill: -7.3%; PMP22 txn prim: 13.4µM*; pS6 MEF inh: 0.9%; NLuc sat counter: -1.1%; NLuc Km counter: 7.0%; FLuc counter: 8.6%; S16 F2sN tox cnf: -19.5%; PMP22 txn conf: 19.3µM*

Results for CCC(C)NC(=O)C1CCN(C(=O)c2cc3sccc3n2Cc2ccc(Cl)cc2)CC1 (stereo not given) ?
p53null 32C kill: 19.7%; S16 F2sN tox: inconclusive; OvCa metastasis: -7.3%; p53null 39C kill: 22.8%; PMP22 txn prim: 8.91µM*; pS6 MEF inh: -0.3%; NLuc sat counter: inconclusive; NLuc Km counter: inconclusive; FLuc counter: 10.9%; S16 F2sN tox cnf: inconclusive; PMP22 txn conf: 13.8µM*; PMP22 HiBiT cnf: 1.62µM*

What do the screens show for `Cc1ccc(CNC(=O)Cn2c(=O)n(-c3cccc(Cl)c3)c(=O)c3sc4ccccc4c32)cc1`?
p53null 32C kill: inconclusive; S16 F2sN tox: 5.4%; OvCa metastasis: inactive; p53null 39C kill: 6.9%; PMP22 txn prim: 9.46µM*; pS6 MEF inh: -5.4%; NLuc sat counter: -6.9%; NLuc Km counter: -3.3%; FLuc counter: -3.6%; S16 F2sN tox cnf: inconclusive; PMP22 txn conf: inconclusive

Results for Cc1cccc(N(C)S(=O)(=O)c2ccc(-c3cc(C)no3)s2)c1 ?
p53null 32C kill: 14.7%; S16 F2sN tox: -16.9%; OvCa metastasis: inactive; p53null 39C kill: inconclusive; PMP22 txn prim: 7.61µM*; pS6 MEF inh: -18.8%; NLuc sat counter: inconclusive; NLuc Km counter: inconclusive; FLuc counter: -12.0%; S16 F2sN tox cnf: -14.2%; PMP22 txn conf: inconclusive

How did O=C(C1CCN(c2ncnc3c2nc2n3CCCCC2)CC1)N1CCN(c2cccc(Cl)c2)CC1 do in these assays?
p53null 32C kill: 7.3%; S16 F2sN tox: -27.6%; OvCa metastasis: -29.8%; p53null 39C kill: -23.5%; PMP22 txn prim: inconclusive; pS6 MEF inh: -10.4%

Results for Cc1cc2c(F)c(Oc3ncnn4cc(OC[C@@H](C)O)c(C)c34)ccc2[nH]1 ?
OvCa metastasis: 7.6%

How did COc1cc(Cl)c(C)cc1NC(=O)c1cnc(N2CCCCC2)c2ccccc12 do in these assays?
p53null 32C kill: inconclusive; S16 F2sN tox: -25.6%; OvCa metastasis: 4.0%; p53null 39C kill: 3.3%; PMP22 txn prim: -33.9%; pS6 MEF inh: -2.0%
